SMN2 splice up – SMN2 splice variant enhancement | 210,000 tested, 2.8% active | AID 1458 | Potency, µM (titrated, usually from 46.1 µM), for inactives: at the top dose activity change, positive = activation, usual class: activators | HEK293 SMN2-luciferase splicing reporter, luminescence, 30-36 h; note: % of control where 0% means no effect; nearly all actives have a fitted effect of over 55% in size
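HEK293 cells carry an SMN2 minigene-luciferase reporter in which exon 7 inclusion puts luciferase in frame. Cells were seeded at 2000 cells/well, attached for 10-12 hours, then exposed to compounds for 30-36 hours at 37C before ONE-Glo luminescence.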
NPC1 promoter act – activators of NPC1 promoter; Huh7 NPC1 promoter luciferase reporter, 24 h; Potency, µM (doses to about 9.22 µM), without a hit: at the highest dose activation, hits mostly activators; 320,000 tested, 2.4% active; note: % of control where 0% means no effect; nearly all actives have a fitted effect of over 60% in size
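Stable NPC1-promoter luciferase Huh7 line; cpd (DMSO) 24 h, 37 °C, 5% CO2; Amplite luciferase reagent 10 min RT; luminescence readout. qHTS format.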
ELG1 genotox – genotoxicity induction in ELG1-luciferase HEK293T cells; 330,000 tested, 1.3% active; HEK293T ELG1-luciferase reporter, luminescence, 16 h; Potency, µM (highest dose often 46 µM), without a hit: at the top dose activity change, positive = activation, usual class: activators; note: % of control where 0% means no effect; nearly all actives have a fitted effect of over 60% in size
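DMSO vehicle served as control against compound-treated ELG1-luciferase HEK293T cells; exposure lasted 16 hr at 37 °C and 5% CO2, followed by ONE-Glo luminescence detection after 30 min.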
Rab9 prom act – activators of Rab9 promoter; Huh7 Rab9 promoter-luciferase reporter, luminescence, 24 h; Potency, µM (top dose mostly 9.22 µM), for the others: at the highest dose activation, negative = inhibition, most hits filed as activators; 320,000 tested, 2.8% active; note: % of control where 0% means no effect; nearly all actives have a fitted effect of over 60% in size
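Quantitative HTS format; Huh7 Rab9-luciferase reporter cells (1500/well) receive compound 2 h post-plating, incubate 24 h at 37 °C, then get luciferase reagent for 10 min before luminescence reading.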
Luc counter – Kinase-Glo luciferase inhibition (counter-screen); Potency, µM (top dose mostly 38.3 µM), for inactives: at the highest dose activity change, negative = inhibition, most hits filed as inhibitors; 200,000 tested, 0.28% active; Q27757; Kinase-Glo luciferase, ATP luminescence, 8 min; note: % is set by controls: 0 for no effect and ±100 for the full control effect; nearly all actives have a fitted effect of over 60% in size
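Light output from Kinase-Glo luciferase with luciferin and 10 uM ATP in 50 mM imidazole pH 7.2, KCl, MgCl2, Tween 20, BSA; compound pin-delivered, 8-min ambient incubation, then luminescence read.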
FLuc modulator – firefly luciferase modulation, counter-screen for miR-21 project. P08659. purified FLuc, Km substrates, luminescence inhibition. Potency, µM (highest dose often 57.5 µM), for the others: at the top dose activity change, negative = inhibition, most hits filed as inhibitors. 360,000 tested, 6.9% active. AID 588342;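 note: plate controls were vehicle for no effect and reference inhibitor for full effect; nearly all actives have a fitted effect of over 55% in size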
Target sequence (P08659 whole entry, looked up): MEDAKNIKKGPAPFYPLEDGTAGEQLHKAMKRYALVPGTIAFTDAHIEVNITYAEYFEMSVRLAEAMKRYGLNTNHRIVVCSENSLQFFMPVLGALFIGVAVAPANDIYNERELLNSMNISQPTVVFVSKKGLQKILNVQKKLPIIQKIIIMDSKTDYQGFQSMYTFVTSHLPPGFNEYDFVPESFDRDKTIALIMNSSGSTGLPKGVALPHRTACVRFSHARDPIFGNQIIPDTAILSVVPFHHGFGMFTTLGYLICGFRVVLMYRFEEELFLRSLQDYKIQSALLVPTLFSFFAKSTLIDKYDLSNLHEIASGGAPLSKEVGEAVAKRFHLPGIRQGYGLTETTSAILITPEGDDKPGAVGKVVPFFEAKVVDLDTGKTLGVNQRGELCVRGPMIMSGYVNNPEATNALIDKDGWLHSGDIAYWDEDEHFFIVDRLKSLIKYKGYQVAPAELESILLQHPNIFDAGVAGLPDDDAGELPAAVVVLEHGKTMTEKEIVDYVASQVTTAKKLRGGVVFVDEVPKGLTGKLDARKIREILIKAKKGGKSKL
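Biochemical qHTS of compounds, final roughly 60 µM downward over six points, against 10 nM purified firefly luciferase using Km concentrations of substrates (10 uM D-luciferin, 10 uM ATP) in Tris acetate pH 7.5 buffer; luminescence output.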
* hit, by the source's call; ? = inconclusive; nt = no result shown; [ ] = remark or other dose. Hits are enriched below; roughly 7.5% of the tested compounds scored in any of these assays. Calls come from the whole dose curve; as a rule, active = well fitted curve in the direction sought with a large enough effect; inconclusive = small, poorly fitted or top-dose-only effect, or another doubt; inactive = no such curve, though single readings can be large; an effect the other way counts as inactive or inconclusive. Potency is the fitted concentration of half-maximal effect.

SMILES	SMN2 splice up	NPC1 promoter act	ELG1 genotox	Rab9 prom act	Luc counter	FLuc modulator
CN(Cc1ccco1)C(=O)c1ccc2c(c1)N(Cc1ccccc1F)C(=O)c1ccccc1S2	nt	nt	nt	nt	nt	-19%
COCCn1c(C)cc(C(=O)COC(=O)c2ccc(Cl)c(S(N)(=O)=O)c2)c1C	nt	0.5µM*	0.58µM*	0.5µM*	nt	0.76µM*
O=C(/C=C/c1ccc2c(c1)OCO2)c1cccs1	nt	nt	nt	nt	8.9µM*	nt
COc1ccc(/C=C2/C(=O)N(c3ccccc3)N=C2C)cc1Br	nt	-7%	16%	-4%	nt	13µM*
O=S(=O)(NCCc1ccc(Cl)cc1)c1cccc2cccnc12	nt	-2%	-1%	-5%	nt	1%
CN(C)c1ccc(/C=N/NC(=O)c2ccc3c(c2)OCO3)cc1	nt	?	?	?	nt	8.5µM*
Cc1ccc(C)c(NC(=O)CSc2nc(-c3ccccc3)cc(=O)[nH]2)c1	nt	nt	nt	nt	nt	-11%
CC(=O)c1ccc(NC(=O)c2noc3c2CSc2ccccc2-3)cc1	nt	nt	nt	nt	nt	-1%
O=C(/C=C\Nc1ccccc1Br)c1ccc2c(c1)OCO2	3.2µM*	?	?	0.45µM*	10µM*	0.085µM*
COc1ccc(Cc2nc3ccc(C(=O)N4CCOCC4)cc3o2)cc1	nt	3.2µM*	18µM*	4µM*	nt	13µM*
Cc1sc2ncn(CC(=O)N3CCN(c4cccc(Cl)c4)CC3)c(=O)c2c1S(=O)(=O)N1CCC(C)CC1	-6%	nt	nt	nt	nt	7%
COc1ccc2nc(SCC(=O)N3CC(=O)Nc4ccccc43)c(C#N)cc2c1	11%	-8%	-9%	-12%	3%	?
c1cncc(-c2nc3ccccc3[nH]2)c1	10%	17%	-1%	16%	-9%	?
CCN(CC)c1ccc(/C=C(\C#N)C(N)=S)cc1	nt	-1%	8%	1%	nt	21µM*
CC(NC(=O)CCc1nnc(-c2ccc(-c3ccccc3)cc2)o1)c1nc2ccccc2[nH]1 (configuration not stated)	nt	27%	-8%	10%	-6%	11µM*
Cc1ccc(C(=O)Nc2cccc(NC(=O)CN3CCCCC3)c2)cc1	nt	12%	1%	9%	nt	19µM*
Cc1ccc(CN2C(=NC(=O)CCC(=O)O)SC3CS(=O)(=O)CC32)cc1 (configuration not stated)	nt	-2%	3%	-1%	nt	1%
CCOc1ccccc1CNC(=O)Cn1ncn2nc(-c3cccs3)cc2c1=O	nt	nt	nt	nt	nt	6%
CCCN(CCC)CCCNC(=O)c1ccc2c(Cl)c3c(nc2c1)CCC3	nt	1%	-1%	0%	nt	-5%
C/C(=N\Nc1ccccc1[N+](=O)[O-])c1ccc(N2CCOCC2)cc1	?	2.8µM*	?	3.2µM*	-12%	3.4µM*
CN(C1CCCCC1)S(=O)(=O)c1ccc2c(c1)c(=O)c(C(=O)NCc1ccccc1Cl)cn2C	-12%	nt	nt	nt	nt	2%
Cc1ccc(-n2ncc3c(NC4CCCCC4)ncnc32)cc1	nt	nt	nt	nt	nt	0.43µM*
NNC(=S)Nc1c(F)cc(F)cc1Br	nt	0%	-1%	0%	nt	1%
CN(C)c1ccc(CNC(=O)c2ccccc2NC(=O)c2nsc3ccccc23)cc1	nt	nt	nt	nt	nt	-18%
COc1ccccc1CN1COc2ccc3c(oc(=O)c4ccccc43)c2C1	20%	nt	nt	nt	nt	-3%
CC(=O)Nc1sc(N/N=C/c2ccc(N(C)C)cc2)nc1-c1ccc(C)cc1	nt	24%	?	24%	nt	6.7µM*
CC1CCN(C2=NC(=O)/C(=C/c3ccccc3F)S2)CC1	nt	?	9.2µM*	15%	nt	3.4µM*
CC1CCCN(Cc2cccc(Oc3ccccc3)c2)C1 (configuration not stated)	-9%	-4%	-1%	1%	-2%	0%

High-throughput results as filed in PubChem.
